Compound activity (PubChem BioAssay)
KCNQ2 block – inhibitors of rat KCNQ2 potassium channel; CHO-K1 KCNQ2, FluxOR thallium flux, 20 min; active compounds read low; B-score at 10 µM; 310,000 tested, 1.1% active; AID 2156;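 active = fluorescence ratio B-score at most minus 3 library SDs, with starting brightness B-score within 2 library SDs, cut at about -5.5 in these data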
KCNQ2 enhance – KCNQ2 (rat) channel potentiation. O88943. AID 2239. B-score at 10 µM. CHO-K1 KCNQ2, FluxOR thallium flux fluorescence; active compounds read high. 310,000 tested, 0.54% active;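 active = fluorescence ratio B-score at least 3 SD of library B-scores, with initial fluorescence B-score within 3 of them, cut at about 5.3 in these data; same plate scores as AID 2156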;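 also: B-score of peak minus minimum over baseline fluorescence ratio after K+ and Tl+ stimulus; positive B-score means potentiation of KCNQ2 with more thallium influx and brighter signal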
Kir21 conf inh – confirmation of mouse Kir2.1 potassium channel inhibitors; 2,300 tested, 41% active; shares compounds with KCNQ2 enhance; Kir2.1-expressing cells, FluxOR thallium flux fluorescence; active compounds read low; Tl flux remaining, % of negative control (active compounds read low), % at 10 µM;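 active = Primary-screen hit whose thallium flux fell at least 3 control SD below untreated wells in both duplicates, with normal baseline fluorescence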;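 also: 0% = blank wells without stimulus and 100% = stimulated no-compound controls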
HEK293 Tl flux – counter-screen for Kir2.1 inhibitors: effect in parental HEK293 cells | 2,300 tested, 19% active | shares compounds with KCNQ2 enhance | AID 2105 | FluxOR thallium flux fluorescence; 0% = unstimulated blank wells | FluxOR signal as % of negative control (100 = no effect), % at 10 µM;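 active = dye signal at least 3 control SD above or below untreated wells in both duplicates, raw fluorescence within 3, either direction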;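 also: percent is based on the flux ratio of peak minus minimum fluorescence over baseline F0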
CHO-K1 Tl ctr – counter-screen for KCNQ2 potentiators: effect in parental CHO-K1 cells | FluxOR thallium flux fluorescence; zero = vehicle mean+3SD, 100% = vehicle-minus-blank window | 1,200 tested, 43% active | activity increase over 3SD of controls, % at 10 µM | shares compounds with KCNQ2 enhance;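 active = signal rise of at least 3 SD above the untreated control mean, in both duplicate wells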;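 also: counter screen of KCNQ2 potentiator hits so any rise reflects channel-independent effects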
KCNQ1 sel pot – selectivity of KCNQ2 potentiators: effect on human KCNQ1. activation over 3SD threshold, % at 10 µM. 1,200 tested, 28% active. CHO KCNQ1 stable, FluxOR thallium flux fluorescence; beyond 3SD, as % of vehicle-control signal. shares compounds with KCNQ2 enhance;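 active = fluorescence ratio rise of at least 3 SD of vehicle wells above their mean, in both replicate wells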;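 also: 0% = vehicle mean plus 3 SD and 100% = vehicle minus unstimulated blank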
Target sequence (P51787 whole entry, looked up): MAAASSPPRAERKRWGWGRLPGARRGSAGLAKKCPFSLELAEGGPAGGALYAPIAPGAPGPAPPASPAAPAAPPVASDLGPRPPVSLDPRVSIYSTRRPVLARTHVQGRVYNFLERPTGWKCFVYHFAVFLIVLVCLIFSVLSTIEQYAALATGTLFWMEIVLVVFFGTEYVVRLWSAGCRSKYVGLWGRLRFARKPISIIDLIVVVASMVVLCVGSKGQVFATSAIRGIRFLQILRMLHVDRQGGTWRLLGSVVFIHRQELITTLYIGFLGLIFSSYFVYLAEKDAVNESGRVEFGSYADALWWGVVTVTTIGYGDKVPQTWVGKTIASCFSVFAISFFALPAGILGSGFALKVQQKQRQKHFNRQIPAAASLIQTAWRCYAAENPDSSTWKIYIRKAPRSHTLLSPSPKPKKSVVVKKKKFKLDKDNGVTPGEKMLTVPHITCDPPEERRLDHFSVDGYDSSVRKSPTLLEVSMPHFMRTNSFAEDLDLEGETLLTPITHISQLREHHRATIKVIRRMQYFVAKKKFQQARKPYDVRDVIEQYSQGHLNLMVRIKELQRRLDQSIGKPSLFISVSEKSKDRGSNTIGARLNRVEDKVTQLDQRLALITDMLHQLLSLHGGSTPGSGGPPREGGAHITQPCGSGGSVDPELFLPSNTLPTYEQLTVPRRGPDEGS
KCNQ2 pot confirm – confirmation of rat KCNQ2 potassium channel potentiators | potentiation, less the hit threshold, % at 10 µM | shares compounds with KCNQ2 enhance | CHO-KCNQ2 cells, FluxOR thallium flux fluorescence | 1,200 tested, 68% active;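 active = fluorescence ratio rising 3 SD or more over the vehicle control mean in both replicates, plus primary screen hit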;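 also: peak minus minimum thallium fluorescence divided by baseline after K/Tl stimulus; 0% = vehicle mean plus 3 SD and 100% = vehicle minus unstimulated blank difference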
Kir2-1 sel – mouse Kir2.1 off-target activity of KCNQ2 potentiators. shares compounds with KCNQ2 enhance. 1,200 tested, 2% active. AID 2345. activity over 3SD threshold, % at 10 µM. HEK293 Kir2.1, FluxOR thallium flux fluorescence;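 active = fluorescence ratio rise of at least 3 SD above the vehicle-control mean, seen in both replicates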;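 also: 0% = vehicle mean plus 3 SD and 100% = vehicle minus no-stimulus blank window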
KCNQ2 W236L pot – rat KCNQ2 W236L mutant potentiation by KCNQ2 potentiators. shares compounds with KCNQ2 enhance. CHO KCNQ2-W236L, automated patch clamp current. current increase over 3SD of negative controls (%), active compounds read high, % at 25 µM. AID 2558. 940 tested, 10% active;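 active = current increase at least 3 SD of the untreated controls above them in both duplicate recordings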
* hit, by the source's call. An excerpt weighted towards active compounds, which were near 1.6% of everything screened.

What do the screens show for `CCc1ccc(S(=O)(=O)NCc2csc(-c3ccccc3)n2)s1`?
KCNQ2 block: inactive; Kir21 conf inh: 49%*; HEK293 Tl flux: inactive

What do the screens show for `CC1CCC(C(C)C)C(OCC(O)CN2CCCC(C)C2)C1` (configuration not stated)?
KCNQ2 block: inactive; KCNQ2 enhance: 0.17

What do the screens show for `CC(C)[C@H](NC(=O)N1CCn2c1nc1ccccc12)C(=O)NCc1ccc(F)cc1`?
KCNQ2 block: inactive

How did O=C(NC(=S)Nc1ccccc1F)c1ccc(Br)o1 do in these assays?
KCNQ2 block: inactive; KCNQ2 enhance: 16*; Kir21 conf inh: inactive; HEK293 Tl flux: inactive; CHO-K1 Tl ctr: 57*; KCNQ1 sel pot: -16; KCNQ2 pot confirm: 67*; Kir2-1 sel: -19; KCNQ2 W236L pot: inactive

How did COC(=O)C1=C(C(=O)OC)SC(=C2C(=S)C(C)(C)N(C(=O)C(C)C)c3ccccc32)S1 do in these assays?
KCNQ2 block: inactive

What do the screens show for `CCN1C(=O)/C(=C\c2ccco2)C(C(=O)OC)=C1C`?
KCNQ2 block: inactive; KCNQ2 enhance: 0.9

Results for O=S(=O)(c1cc(F)ccc1F)N1CCC2(CC1)OCCO2 ?
KCNQ2 block: inactive

What do the screens show for `COc1ccc(CN2CCC(C(=O)c3cccc(Cl)c3)CC2)cc1`?
KCNQ2 block: inactive; KCNQ2 enhance: 0.01

Results for COc1ccc(CCN(C)C(=O)c2ccc(COc3ccccc3)o2)cc1OC ?
KCNQ2 block: inactive; Kir21 conf inh: 56%*; HEK293 Tl flux: inactive

What do the screens show for `CCCn1c(SCC(=O)N2CCN(C(C)=O)CC2)nc2sc3c(c2c1=O)CCC3`?
KCNQ2 block: inactive; KCNQ2 enhance: 6.1*; Kir21 conf inh: inactive; HEK293 Tl flux: 290%*; CHO-K1 Tl ctr: 15*; KCNQ1 sel pot: -16; KCNQ2 pot confirm: 24*; Kir2-1 sel: -40; KCNQ2 W236L pot: inactive

Results for NC(=O)CCn1c2ccccc2c2ccccc21 ?
KCNQ2 block: inactive; KCNQ2 enhance: 0.2

What do the screens show for `COc1ccc(S(=O)(=O)NCc2csc(-c3cccnc3)n2)cc1`?
KCNQ2 block: inactive; KCNQ2 enhance: 0.52

What do the screens show for `O=C(c1ccc(CS(=O)c2ccccc2Cl)o1)N1CCN(c2ccccc2)CC1` (configuration not stated)?
KCNQ2 block: inactive

Results for CC(C)c1ccc(NC(=O)C2CC3CCC2C3)cc1 (configuration not stated) ?
KCNQ2 block: inactive; KCNQ2 enhance: 26*; Kir21 conf inh: inactive; HEK293 Tl flux: inactive; CHO-K1 Tl ctr: 30*; KCNQ1 sel pot: -12; KCNQ2 pot confirm: 66*; Kir2-1 sel: -23; KCNQ2 W236L pot: inactive

What do the screens show for `O=C(O)c1cnn(-c2nc(-c3ccc(Cl)c(Cl)c3)cs2)c1C(F)(F)F`?
KCNQ2 block: inactive; KCNQ2 enhance: 3.6; Kir21 conf inh: inactive; HEK293 Tl flux: inactive

How did CCCNC(=S)Nc1ccc(Br)cc1 do in these assays?
KCNQ2 block: inactive; KCNQ2 enhance: 2.3

How did O=C1COc2ccc(S(=O)(=O)N3CCN(c4ccccc4)CC3)cc2N1 do in these assays?
KCNQ2 block: inactive

Results for CC(C)=CCCC(C)NC(=O)NC1CCCCC1 (configuration not stated) ?
KCNQ2 block: inactive; KCNQ2 enhance: 6.7*; Kir21 conf inh: inactive; HEK293 Tl flux: 76%*; CHO-K1 Tl ctr: 20*; KCNQ1 sel pot: 48*; KCNQ2 pot confirm: 12*; Kir2-1 sel: -43; KCNQ2 W236L pot: inactive
